Compounds with a hit are over-represented: about 6.8% of the library has one in this group of screens.
Pf Dd2 growth – P. falciparum Dd2 growth inhibition | SYBR Green, 72 h; active compounds read low | activity change, % at 10 µM | hit rate 2.3% among 94,000; in the data active = activity change below about -80%; inconclusive = no clear call, values can overlap the other calls
C diff HTS – C. difficile growth inhibition | hit rate 0.25% among 86,000 | Clostridium difficile clinical isolate growth, OD600, 24 h; active compounds read low | AID 1259249 | growth activity, negative = inhibition, % at 16 µg/mL (by protocol);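 active = mean growth activity at or below -80% and every replicate also at or below -80%; inconclusive = mean at or below -80% but some replicate above -80%; inactive = mean growth activity above -80%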;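 note: 0% = DMSO wells and -100% = levofloxacin 16 µg/mL wells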
T cruzi growth-1 – blocks T. cruzi growth in NIH3T3 culture | inhibition, % at 8.34 µM | AID 624255 | T. cruzi beta-gal in NIH3T3, GalScreen luminescence, 90 h | hit rate 5.9% among 77,000;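 active = mean inhibition above about 93%, with at least 55% of replicates each passing it, limit read from the data, passing the limit was not always enough; inconclusive = only one of those two conditions holds; inactive = neither condition holds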
T cruzi growth-2 – blocks T. cruzi growth in NIH3T3 host cells. shares compounds with T cruzi growth-1. T. cruzi beta-gal in NIH3T3, GalScreen luminescence, 90 h. inhibition, % at 8.35 µM. hit rate 72% among 5,600. AID 651739;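 active = mean replicate inhibition above about 95% and at least 55% of replicates individually reaching it, limit read from the data; inconclusive = only one of the two criteria is met; inactive = neither criterion is met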
T cruzi growth-3 – Trypanosoma cruzi proliferation inhibition; shares compounds with T cruzi growth-1; T. cruzi beta-gal in NIH3T3, GalScreen luminescence, 90 h; hit rate 21% among 5,600; inhibition, % at 2.09 µM;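 active = mean inhibition above about 95%, with at least 55% of replicates also reaching it, limit read from the data; inconclusive = meets just one of the two conditions; inactive = meets neither condition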;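 note: plate controls were neutral control median for no effect and positive control median for full effect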
3T3 cytotox – cytotoxicity in mouse NIH/3T3 fibroblasts. shares compounds with T cruzi growth-1. NIH/3T3 viability, CellTiter-Glo ATP luminescence, 90 h. cytotoxicity (signal decrease), % at 8.35 µM. hit rate 14% among 5,600. AID 651742;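 active = mean signal decrease across replicates above about 35% based on untreated-well scatter, with enough replicates individually passing, limit read from the data; inconclusive = no rule stated though some were filed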;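 note: 0% = median of neutral control wells and 100% = median of positive control wells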
NIH3T3 tox 2 – NIH/3T3 (mouse) viability loss; shares compounds with T cruzi growth-1; NIH/3T3 viability, CellTiter-Glo ATP luminescence, 90 h; inhibition, % at 24.9 µM; hit rate 56% among 5,600;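 active = mean loss of cell viability signal at or above a set limit, and enough replicates individually reaching it; inconclusive = meets only the mean limit or only the replicate share; inactive = meets neither condition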;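 note: 0% = median of neutral control wells and 100% = median of positive control wells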
* = called active by the depositor; ? = inconclusive; / = not tested or not shown; ! = repeats disagree.

SMILES	Pf Dd2 growth	C diff HTS	T cruzi growth-1	T cruzi growth-2	T cruzi growth-3	3T3 cytotox	NIH3T3 tox 2
O=C(c1ccncc1)N1CC[C@@H]2[C@@H](CO)Nc3ccc(-c4ccc(F)cc4)cc3[C@@H]21	43	3	73	/	/	/	/
O=C(Nc1ccc(F)cc1)N1CCCCN2[C@H](C1)[C@H](c1ccc(C3=CCCCC3)cc1)[C@@H]2CO	-24	8	112*	106*	39	-1	86*
C[C@@H]1CN([C@@H](C)CO)S(=O)(=O)c2ccc(C#Cc3cccc(F)c3)cc2O[C@@H]1CN(C)C	-51	-5	-12	/	/	/	/
C[C@H](CO)N1C[C@H](C)[C@H](CN(C)Cc2ccncc2)OCCCC[C@H](C)Oc2ccc(NC(=O)Nc3ccc(C(F)(F)F)cc3)cc2C1=O	26	15	94	/	/	/	/
COc1cccc(NC(=O)Nc2ccc3c(c2)OC[C@@H](C)N(CC2CC2)C[C@@H](C)[C@H](OC)CN(C)C3=O)c1	/	/	10	/	/	/	/
C[C@H]1CN([C@@H](C)CO)S(=O)(=O)c2ccc(C#CC3CC3)cc2O[C@H]1CN(C)C(=O)c1cccc(F)c1	-15	4	/	/	/	/	/
Cc1cccc(-c2ccc([C@H]3[C@H](CO)N4CCCCN(CCC(F)(F)F)C[C@@H]34)cc2)c1	-71	30	108*	?	90	26	104*
CC(C)NC(=O)N(C)C[C@@H]1Oc2ncc(-c3ccc(C(=O)N(C)C)cc3)cc2C(=O)N([C@@H](C)CO)C[C@@H]1C	18	-9	39	/	/	/	/
C/C=C/c1ccccc1[C@H]1[C@@H](C#N)N(c2nc(CC)cs2)[C@H]1CO	-3	-5	/	/	/	/	/
CC(C)NC(=O)N1[C@H](C#N)[C@@H](c2ccc(C#CC3CCCCC3)cc2)[C@@H]1CO	-73	-7	96*	96*	113*	-2	105*
O=C(C1CCCC1)N1CCCCN2[C@H](CO)[C@@H](c3ccc(-c4ccncc4)cc3)[C@H]2C1	45	-7	?	55	36	11	19
CC(C)CC#Cc1ccc2c(c1)O[C@@H](CN(C)C(=O)c1ccccc1F)[C@H](C)CN([C@@H](C)CO)S2(=O)=O	-82*	4	105*	106*	106*	?	106*
C[C@H](CO)N1C[C@H](C)[C@@H](CN(C)C(=O)Nc2cccc3ccccc23)OCCCC[C@H](C)Oc2ccc(NC(=O)Nc3cccc4ccccc34)cc2C1=O	-64	/	1	/	/	/	/
COc1ccc2c3c([nH]c2c1)[C@@H](CO)N(C(=O)CN(C)C)CC31CCN(CC2CCCC2)CC1	-68	0	/	/	/	/	/
COc1ccc(S(=O)(=O)Nc2ccc3c(c2)C(=O)N([C@@H](C)CO)C[C@@H](C)[C@H](CN(C)S(=O)(=O)c2ccc(OC)cc2)O3)cc1	-36	3	11	/	/	/	/
O=C(NCC[C@@H]1CC[C@H](NS(=O)(=O)c2ccccc2F)[C@@H](CO)O1)c1ccc(F)cc1	9	/	104*	39	-2	3	1
CC(C)NC(=O)N(C)C[C@@H]1OCCCC[C@@H](C)Oc2ccc(NC(=O)Nc3ccc(C(F)(F)F)cc3)cc2C(=O)N([C@@H](C)CO)C[C@H]1C	23	8	/	/	/	/	/
C[C@@H]1CN([C@H](C)CO)C(=O)c2cc(C#Cc3cccc(F)c3)cnc2O[C@@H]1CN(C)C(=O)C1CCC1	-71	7	-208	/	/	/	/
O=C(C[C@@H]1C[C@H]2c3cc(NC(=O)C4CCOCC4)ccc3O[C@H]2[C@H](CO)O1)NCc1cc(F)ccc1F	8	3	4	/	/	/	/
Cc1noc(C)c1NC(=O)Nc1ccc2c(c1)C(=O)N([C@@H](C)CO)C[C@H](C)[C@@H](CN(C)S(=O)(=O)c1cccs1)O2	41	/	18	/	/	/	/
CC(C)NC(=O)N1CCCCN2[C@@H](CO)[C@@H](c3ccc(C#CC4CC4)cc3)[C@@H]2C1	10	5	107*	111*	65	10	49*
C[C@H](NC(=O)[C@@H]1[C@@H](CO)[C@@H]2Cn3c(ccc(-c4ccncc4)c3=O)[C@H]1N2C)c1ccccc1	1	-2	8	/	/	/	/
Cc1ccc(S(=O)(=O)N(C)C[C@@H]2Oc3cc(C#Cc4ccccc4)ccc3S(=O)(=O)N([C@H](C)CO)C[C@@H]2C)cc1	-43	5	/	/	/	/	/
CCC(=O)N1[C@H](CO)[C@H](c2ccc(C3=CCCC3)cc2)[C@H]1CNC1CCCC1	-78	-3	/	/	/	/	/
N#C[C@@H]1[C@H](c2ccc(-c3cccc(F)c3)cc2)[C@@H](CO)N1S(=O)(=O)c1cccc(F)c1	-24	10	102*	105*	103*	14	105*
SMILES	Pf Dd2 growth	C diff HTS	T cruzi growth-1	T cruzi growth-2	T cruzi growth-3	3T3 cytotox	NIH3T3 tox 2
C[C@@H]1CN([C@H](C)CO)C(=O)c2cc(NC(=O)Nc3ccccc3)ccc2O[C@@H](C)CCCCO[C@H]1CN(C)C(=O)Nc1ccc(C(F)(F)F)cc1	-73	0	/	/	/	/	/
C[C@@H]1CN([C@@H](C)CO)C(=O)c2cc(-c3cccc(F)c3)cnc2O[C@@H]1CN(C)Cc1ccncc1	32	-3	89	/	/	/	/
COc1ccccc1NC(=O)N1CCCCN2[C@@H](CO)[C@@H](c3ccc(-c4cccc(C#N)c4)cc3)[C@@H]2C1	-45	25	89	/	/	/	/
CCNC(=O)C[C@H]1CC[C@@H]2[C@@H](COc3ccc(NC(=O)c4ccccc4Cl)cc3C(=O)N2C)O1	-18	-1	91	/	/	/	/
COCC(=O)N1CCCCN2[C@H](C1)[C@@H](c1ccc(-c3cccc(C)c3)cc1)[C@@H]2CO	8	-11	84	/	/	/	/
C[C@@H]1CN([C@@H](C)CO)S(=O)(=O)c2ccc(C#Cc3ccccn3)cc2O[C@@H]1CN(C)Cc1ccc(F)cc1	-29	-7	100*	107*	87	38*	-7
CO[C@@H]1CN(C)C(=O)c2cc(NS(=O)(=O)c3cccc(F)c3)ccc2OC[C@@H](C)N(Cc2cc(F)ccc2F)C[C@H]1C	-70	-4	?	103*	?	-28	15
C/C=C/c1ccc2c(c1)O[C@@H](CN(C)C(=O)Nc1ccc(F)cc1)[C@@H](C)CN([C@H](C)CO)S2(=O)=O	-16	8	6	/	/	/	/
